# Results as given in the supplement of paper PMC8728848.
# The full list was thinned out, with the strongest signals kept by preference.
# Key:
# Test in all cases: glycan array binding signal (z-score within array); higher = stronger binding
# Conditions in all cases: glycan notation: IUPAC condensed, linker removed
# [1] = biological target: Fuc(a1-2)Gal(b1-3)GlcNAc(b1-3)[Neu5Ac(a2-6)Gal(b1-4)GlcNAc(b1-6)]Gal(b1-4)Glc
# How it was run: (§1)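 Glycan array binding is given as a within-array Z-score, which can be read as non-binding when negative. The arrays, 3228 of them, came from the Consortium for Functional Glycomics database and were retained only where the protein sequence was available. Z-scores were averaged across arrays of the same protein sequence at different concentrations or buffers and across linkers.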
# [2] = biological target: Fuc(a1-3)[Gal(b1-4)]GlcNAc(b1-6)GalNAc
# How it was run: as §1
# Gal(a1-2)Gal = biological target: Gal(a1-2)Gal
# How it was run: as §1
# [3] = biological target: Gal(a1-3)Gal(b1-3)GlcNAc(b1-6)GalNAc
# How it was run: as §1
# [4] = biological target: Gal(a1-3)Gal(b1-3)[Fuc(a1-4)]GlcNAc(b1-2)Man(a1-3)[Gal(a1-3)Gal(b1-3)[Fuc(a1-4)]GlcNAc(b1-2)Man(a1-6)]Man(b1-4)GlcNAc(b1-4)GlcNAc
# How it was run: as §1
# [5] = biological target: Gal(a1-3)[Gal(a1-4)]Gal(b1-4)GlcNAc
# How it was run: as §1
# Gal(a1-4)Gal(b1-4)Glc = biological target: Gal(a1-4)Gal(b1-4)Glc
# How it was run: as §1
# [6] = biological target: Gal(b1-3)GlcNAc(b1-2)Man(a1-3)[GlcNAc(b1-4)][Gal(b1-3)GlcNAc(b1-2)Man(a1-6)]Man(b1-4)GlcNAc(b1-4)GlcNAc
# How it was run: as §1
# Gal(b1-3)GlcNAc6S = biological target: Gal(b1-3)GlcNAc6S
# How it was run: as §1
# [7] = biological target: Gal(b1-4)GlcNAc(b1-3)Gal(b1-4)GlcNAc(b1-2)[Gal(b1-4)GlcNAc(b1-3)Gal(b1-4)GlcNAc(b1-6)]Man(a1-6)[Gal(b1-4)GlcNAc(b1-3)Gal(b1-4)GlcNAc(b1-2)Man(a1-3)]Man(b1-4)GlcNAc(b1-4)[Fuc(a1-6)]GlcNAc
# How it was run: as §1
# [8] = biological target: Gal(b1-4)GlcNAc(b1-3)Gal(b1-4)GlcNAc(b1-3)Gal(b1-4)GlcNAc(b1-2)[Gal(b1-4)GlcNAc(b1-3)Gal(b1-4)GlcNAc(b1-3)Gal(b1-4)GlcNAc(b1-6)]Man(a1-6)[Gal(b1-4)GlcNAc(b1-3)Gal(b1-4)GlcNAc(b1-3)Gal(b1-4)GlcNAc(b1-2)Man(a1-3)]Man(b1-4)GlcNAc(b1-4)[Fuc(a1-6)]GlcNAc
# How it was run: as §1
# [9] = biological target: Gal(b1-4)GlcNAc(b1-3)Gal(b1-4)GlcNAc(b1-3)Gal(b1-4)GlcNAc(b1-3)Gal(b1-4)GlcNAc(b1-3)Gal(b1-4)GlcNAc(b1-2)Man(a1-3)[Gal(b1-4)GlcNAc(b1-3)Gal(b1-4)GlcNAc(b1-3)Gal(b1-4)GlcNAc(b1-3)Gal(b1-4)GlcNAc(b1-3)Gal(b1-4)GlcNAc(b1-2)Man(a1-6)]Man(b1-4)GlcNAc(b1-4)GlcNAc
# How it was run: as §1
# [10] = biological target: Gal(b1-4)GlcNAc(b1-3)Gal(b1-4)GlcNAc(b1-3)Gal(b1-4)GlcNAc(b1-3)Gal(b1-4)GlcNAc(b1-3)Gal(b1-4)GlcNAc(b1-2)Man(a1-3)[Gal(b1-4)GlcNAc(b1-3)Gal(b1-4)GlcNAc(b1-3)Gal(b1-4)GlcNAc(b1-3)Gal(b1-4)GlcNAc(b1-3)Gal(b1-4)GlcNAc(b1-2)Man(a1-6)]Man(b1-4)GlcNAc(b1-4)[Fuc(a1-6)]GlcNAc
# How it was run: as §1
# [11] = biological target: Gal(b1-4)GlcNAc(b1-3)Gal(b1-4)GlcNAc(b1-3)Gal(b1-4)GlcNAc(b1-3)Gal(b1-4)GlcNAc(b1-3)Gal(b1-4)GlcNAc(b1-3)Gal(b1-4)GlcNAc(b1-2)Man(a1-3)[Gal(b1-4)GlcNAc(b1-3)Gal(b1-4)GlcNAc(b1-3)Gal(b1-4)GlcNAc(b1-3)Gal(b1-4)GlcNAc(b1-3)Gal(b1-4)GlcNAc(b1-3)Gal(b1-4)GlcNAc(b1-2)Man(a1-6)]Man(b1-4)GlcNAc(b1-4)GlcNAc
# How it was run: as §1
# [12] = biological target: Gal(b1-4)GlcNAc(b1-3)[Gal(b1-4)GlcNAc(b1-6)]Gal(b1-4)GlcNAc
# How it was run: as §1
# Gal(b1-4)GlcNAc6P = biological target: Gal(b1-4)GlcNAc6P
# How it was run: as §1
# Gal6P(b1-4)GlcNAc = biological target: Gal6P(b1-4)GlcNAc
# How it was run: as §1
# GalNAc(a1-3)Gal = biological target: GalNAc(a1-3)Gal
# How it was run: as §1
# GalNAc(b1-3)GlcNAc = biological target: GalNAc(b1-3)GlcNAc
# How it was run: as §1
# GalNAc6S(b1-4)GlcNAc = biological target: GalNAc6S(b1-4)GlcNAc
# How it was run: as §1
# GlcA(b1-6)Gal = biological target: GlcA(b1-6)Gal
# How it was run: as §1
# [13] = biological target: GlcNAc(a1-4)Gal(b1-4)GlcNAc(b1-3)Gal(b1-4)Glc
# How it was run: as §1
# [14] = biological target: GlcNAc(b1-2)Man(a1-3)[GlcNAc(b1-4)][GlcNAc(b1-2)Man(a1-6)]Man(b1-4)GlcNAc(b1-4)[Fuc(a1-6)]GlcNAc
# How it was run: as §1
# GlcNAc(b1-3)Gal = biological target: GlcNAc(b1-3)Gal
# How it was run: as §1
# [15] = biological target: GlcNAc(b1-3)Gal(b1-4)GlcNAc(b1-3)Gal(b1-4)GlcNAc(b1-3)Gal(b1-4)GlcNAc(b1-3)Gal(b1-4)GlcNAc(b1-2)Man(a1-3)[GlcNAc(b1-3)Gal(b1-4)GlcNAc(b1-3)Gal(b1-4)GlcNAc(b1-3)Gal(b1-4)GlcNAc(b1-3)Gal(b1-4)GlcNAc(b1-2)Man(a1-6)]Man(b1-4)GlcNAc(b1-4)[Fuc(a1-6)]GlcNAc
# How it was run: as §1
# [16] = biological target: GlcNAc(b1-3)Gal(b1-4)GlcNAc(b1-3)GalNAc
# How it was run: as §1
# [17] = biological target: Man(a1-3)[Man(a1-6)]Man(a1-6)[Man(a1-3)]Man(b1-4)GlcNAc(b1-4)GlcNAc
# How it was run: as §1
# [18] = biological target: Neu5Ac(a2-3)Gal(b1-3)GlcNAc(b1-3)GalNAc
# How it was run: as §1
# [19] = biological target: Neu5Ac(a2-3)Gal(b1-3)[Fuc(a1-4)]GlcNAc(b1-3)Gal(b1-4)[Fuc(a1-3)]GlcNAc
# How it was run: as §1
# [20] = biological target: Neu5Ac(a2-3)Gal(b1-3)]Neu5Ac(a2-3)Gal(b1-4)]GlcNAc
# How it was run: as §1
binder,measurement,setting,value
PX9961J-bvu-499-24-499 (Bacteroides vulgatus) (protein) LNTDPSTAVPSDDAIKNIDDAQVALNGIYRLASAHSYYGDNYLYYADCRGEDVQARINKGAGRRVSPYYFFDVTADDNFNITLVWNQPYKVIHQANSLIEKLDAGNAGNARPEEVARIKSEALAMRGLALFDLTRLFGMPYTLDNGASLGVPIEIQTTLEDHAPERNTVAQCYEQVLKDLNDALGGLTKEKHDAYMNYWSVKALLSRVYLYMNDNENALKCAEEVINDNGGIYRLFTHDEYPSVWGKDFNSESLFEFYFTMSEPSGGSGGEGAPMVYADNVKDWNNLILTKAYLDLLNEDPEDVRHVFPHLPENAVADTLPVAAKGQPKYLIKYPGKSGSVTDAVSTVNPQDNDLCILRLSEVYLNAAEAAFKIGNTEKALTYLNAIVTRANPAKSVTSADLSLERILKERRKELVGEGHAFFDYMRNGKSVDRSGGWHLTMPEDARVIAPSDPRVALPIPQTEIDANPNIVQNPR,glycan array binding signal (z-score),[1],-0.281
same,glycan array binding signal (z-score),[2],-0.674
same,glycan array binding signal (z-score),Gal(a1-2)Gal,-0.036
same,glycan array binding signal (z-score),[3],1.19
same,glycan array binding signal (z-score),[4],2.95
same,glycan array binding signal (z-score),[5],3.12
same,glycan array binding signal (z-score),Gal(a1-4)Gal(b1-4)Glc,-0.223
same,glycan array binding signal (z-score),[6],2.45
same,glycan array binding signal (z-score),Gal(b1-3)GlcNAc6S,-0.142
same,glycan array binding signal (z-score),[7],3.83
same,glycan array binding signal (z-score),[8],0.849
same,glycan array binding signal (z-score),[9],4.09
same,glycan array binding signal (z-score),[10],2.67
same,glycan array binding signal (z-score),[11],0.326
same,glycan array binding signal (z-score),[12],-0.048
same,glycan array binding signal (z-score),Gal(b1-4)GlcNAc6P,0.028
same,glycan array binding signal (z-score),Gal6P(b1-4)GlcNAc,-0.613
same,glycan array binding signal (z-score),GalNAc(a1-3)Gal,2.34
same,glycan array binding signal (z-score),GalNAc(b1-3)GlcNAc,0.212
same,glycan array binding signal (z-score),GalNAc6S(b1-4)GlcNAc,2.75
same,glycan array binding signal (z-score),GlcA(b1-6)Gal,0.034
same,glycan array binding signal (z-score),[13],0.01
same,glycan array binding signal (z-score),[14],-0.709
same,glycan array binding signal (z-score),GlcNAc(b1-3)Gal,-0.109
same,glycan array binding signal (z-score),[15],2.84
same,glycan array binding signal (z-score),[16],0.1
same,glycan array binding signal (z-score),[17],-0.181
same,glycan array binding signal (z-score),[18],0.006
same,glycan array binding signal (z-score),[19],-0.506
same,glycan array binding signal (z-score),[20],0.358
